From PubChem BioAssay AID1846 (The Scripps Research Institute Molecular Screening Center, 2009)
Among all 2,300 compounds or so, about 1,500 (65%) were called active. The set was probably picked from earlier hits. A selection follows. A number with no mark means an inactive call. Rule as the data show it: active = inhibition above about 18%; inactive = the rest.

Biological target: Heat shock protein HSP 90-alpha (Homo sapiens) (UniProt P07900)
Experiment: inhibitors of HSP90 chaperone activity – cell lysate, luminescence, confirmation (AID 1846);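 also: 0% = vehicle wells and 100% = reference inhibitor wells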
Conditions: rabbit reticulocyte lysate, luciferase refolding luminescence, 3 h; at 5.9 µM; active compounds read high

| SMILES | inhibition |
| --- | --- |
| O=c1c2ccccc2nc(/C=C/c2ccco2)n1-c1ccccc1O | 9.67% |
| COc1cccc(-c2nc3ccc(N4CCN(C)CC4)cc3[nH]2)c1 | 69.3% (active) |
